Experimental data as given in PubChem BioAssay AID2391 (Southern Research Specialized Biocontainment Screening …, 2010).
About 410 (0.13%) of roughly 310,000 compounds were called active. Roughly 2% stayed inconclusive and do not appear here. How the calls were made is not given here. Only a sample is shown. Measured potencies and affinities stand elsewhere.

Experiment: inhibition of RSV-induced cytopathic effect – HEp-2 cells, primary 10 µM value included (AID 2391)
Details: at 10 µM, stronger effect = higher value

CPE inhibition, inactive:
Cc1cccc(C)c1NC(=O)CN(C)CC(=O)c1c(N)n(Cc2ccccc2)c(=O)n(C)c1=O 0.19%
Cc1ccc2nc(C)cc(C(=O)OCC(=O)Nc3c(C)n(C)n(-c4ccccc4)c3=O)c2c1 2.74%
Cc1c(NC(=O)COC(=O)c2cc(-c3cccc4ccccc34)nc3ccccc23)c(=O)n(-c2ccccc2)n1C 1.88%
COc1ccc(/C=N/NC(=O)Cc2ccc(Cl)cc2)cc1OC 1.07%
CN(C)c1ccc(NC2=C(Cl)C(=O)c3ccccc3C2=O)cc1 -2.87%
COc1ccc(NC2=C(NC(C)=O)C(=O)c3ccccc3C2=O)cc1 -0.06%
CCC1=NN2C(=N)/C(=C\c3cccn3-c3ccc(C)c(C)c3)C(=O)N=C2S1 15.3%
CCC1=NN2C(=N)/C(=C\c3cccn3-c3ccc(C)cc3C)C(=O)N=C2S1 16.1%
c1ccc(-n2cc(CN3CCCC3)c(-c3ccc4c(c3)OCO4)n2)cc1 5.52%
Cc1ccc(NC(=O)c2sc(N)nc2-c2ccc([N+](=O)[O-])cc2)cc1C -0.73%
Cc1ccccc1C(=O)NC(C)C(c1cccs1)N1CCOCC1 (centres undefined) -0.28%
Cc1nn(-c2ccc(F)cc2)c2nc(N)c(C#N)c(-c3ccc(O)c(O)c3)c12 0.04%
Cc1nn(-c2ccccc2)c2nc(N)c(C#N)c(-c3ccc(O)c(O)c3)c12 39.2%
Cc1ccc(C)c2c1cc(C)c1nnc(SCC(=O)NCc3ccc4c(c3)OCO4)n12 2.14%
CCOC(=O)/C(C#N)=C/c1c(N2CCN(c3ccc(OC)cc3)CC2)nc2c(C)cccn2c1=O 7.79%
Cc1ccc(N2CC(O)Cn3c2nc2c3c(=O)n(C)c(=O)n2C)cc1 (centres undefined) 0.84%
Cc1csc(NC(=O)CSc2nnc(C)c(=O)n2N)n1 -0.18%
NNC(=O)c1[nH]c(-c2ccccc2)cc1-c1ccccc1 0.95%
O=C1c2ccccc2C(Nc2ccccc2)N1Cc1ccc2c(c1)OCO2 (centres undefined) 8.65%
O=C1c2ccccc2C(Nc2ccc3c(c2)OCO3)N1Cc1ccc2c(c1)OCO2 (centres undefined) 13.8%
C/C=C/C(=O)Nc1nnc(-c2ccccc2C)s1 0.32%
CCOc1cccc(C(=O)Nc2ccccc2C(=O)N2CCN(C)CC2)c1 -0.42%
CC(CC(=O)Nc1nccs1)c1ccccc1 (centres undefined) -0.09%
O=C(c1cccc(S(=O)(=O)N2CCc3ccccc32)c1)N1CCc2ccccc2C1 7.22%
COc1cc2c(cc1OC)CN(C(=O)c1cccc(S(=O)(=O)N(C)C)c1)CC2 1.79%
O=C(C1CC(=O)N(c2ccc(F)cc2)C1)N1CCOCC1 (centres undefined) 3.24%
Cn1c(O)c(/C=C2\C=Nc3ccccc32)sc1=Nc1ccc(C(=O)O)cc1 1.42%
C/C(=N\NC(=O)c1ccc(NS(=O)(=O)c2cccs2)cc1)c1ccncc1 3.91%
C/C(=N\NC(=O)c1ccc(NS(=O)(=O)c2cccs2)cc1)c1ccccc1 -0.3%
CC(C)=CCCC(C)CN1CCC(n2nccc2NC(=O)c2ccc3c(c2)OCO3)CC1 (centres undefined) -0.22%
COCCCNC(=O)c1ccc(Cn2c(=O)c3ccccc3n(Cc3cc(C)ccc3C)c2=O)cc1 1.91%
O=C(NCc1ccco1)c1ccc2c(=O)n(-c3ccccc3)c(=O)n(Cc3cccc(F)c3)c2c1 0.67%
O=C(CCCn1c(=O)c2sccc2n(Cc2ccc(F)cc2)c1=O)NCc1ccco1 -0.44%
O=C(NCc1ccco1)c1ccc(Cn2c(=O)c3ccccc3n(Cc3cccc(F)c3)c2=O)cc1 4.05%
N#Cc1ccccc1Cn1c(=O)n(Cc2ccc(C(=O)NCc3ccco3)cc2)c(=O)c2sccc21 2.1%
O=C(NCc1ccco1)c1ccc(Cn2c(=O)c3ccccc3n(Cc3cccc(Cl)c3)c2=O)cc1 18.6%
COCCCNC(=O)c1ccc(Cn2c(=O)c3ccccc3n(Cc3ccccc3C)c2=O)cc1 1.4%
N#Cc1ccccc1Cn1c(=O)n(Cc2ccc(C(=O)NCc3ccco3)cc2)c(=O)c2ccccc21 2.54%
CCN1CCCC1CNC(=O)Cn1ncc2c(=O)oc3ccc(C)cc3c21 (centres undefined) 2.08%
Cc1ccccc1/C=N\NC(=O)c1ccc(Cn2cccn2)o1 1.85%
O=c1nc2ccccc2c2n1CC(CN1CCN(c3ccc(F)cc3)CC1)N2 (centres undefined) -0.72%
CCCOc1ccccc1C1NC(=O)NC(C)=C1C(=O)OCCOCC (centres undefined) -0.41%
CCC(C)c1ccccc1NC(=S)Nc1cccnc1 (centres undefined) 3.94%
Cc1ccc(N2C(=O)N(C(C)C)C(C)(C)CC2(C)O)cc1 (centres undefined) 2.14%
O=C(c1cccc(Cl)c1)C1CCCN(C(=O)c2ccoc2)C1 (centres undefined) -0.58%
O=c1cc(-c2ccc(O)c(O)c2)oc2cc(O)c(C3OC(CO)C(O)C(O)C3O)c(O)c12 (centres undefined) 0.47%
O=c1cc(-c2ccc(O)cc2)oc2c(C3O[C@H](CO)[C@@H](O)[C@H](O)[C@H]3O)c(O)cc(O)c12 (some centres undefined) -1.94%
O=C1c2cccnc2C(Nc2ccccc2Br)N1Cc1ccco1 (centres undefined) 4.55%
O=C1c2cccnc2C(Nc2cccc(F)c2)N1Cc1ccco1 (centres undefined) 12%
COc1cc(NC2c3ncccc3C(=O)N2Cc2ccco2)cc(OC)c1 (centres undefined) 9.47%
COc1ccc(OC)c(NC2c3ncccc3C(=O)N2Cc2ccco2)c1 (centres undefined) 6.51%
CCCOc1ccc(CN(C(=O)c2cccc(OC)c2)C2CCS(=O)(=O)C2)cc1 (centres undefined) 0.38%
CC(O)CNc1nc2ccccc2n1CC(=O)NCC(F)(F)F (centres undefined) 0.4%
O=C(Oc1ccc(C(=S)N2CCOCC2)cc1)c1ccc([N+](=O)[O-])cc1[N+](=O)[O-] 1.71%
O=C(COc1ccc(F)cc1Cl)Nc1ccc(S(=O)(=O)Nc2nccs2)cc1 -1.6%
CC(C)(C)c1cc(CNC2CS(=O)(=O)C[C@@H]2O)cc(C(C)(C)C)c1O (some centres undefined) 0.68%
Cc1cc(Nc2cccc(Cl)c2)c2ccccc2n1 11%
COC(=O)c1cccc(Nc2nc3ccccc3nc2C)c1 7.1%
CCOc1ccc(-c2c(C(=O)N/N=C/C3CC=CCC3)nnn2-c2nonc2N)cc1 (centres undefined) 0.26%
CN1c2ccccc2C(C)(C)C12CC(CCl)=NO2 (centres undefined) 0.62%
CC1=NOC2(C1)N(C)c1ccccc1C2(C)C (centres undefined) -0.95%
CN1c2ccccc2C(C)(C)C12CC(c1ccc(Cl)c(S(=O)(=O)N3CCCC3)c1)=NO2 (centres undefined) 3.21%
CCN(CC)S(=O)(=O)c1ccc(C2=NOC3(C2)N(C)c2ccccc2C3(C)C)cc1 (centres undefined) 49.6%
COC(=O)COc1ccc(S(=O)(=O)NCc2ccc3c(c2)OCO3)cc1C 1.14%
CCCC[C@@H]1CNCCN1CCc1cccc2ccccc12 -0.31%
Cc1cccc(NS(=O)(=O)c2ccc(C(=O)NCC3CCCO3)cc2)c1C (centres undefined) 2.28%
CN(C)c1nc(C(N)=O)nc(N2CCOCC2)n1 0.62%
Cc1cc(C)n(CCCNC(=O)CN(C)S(=O)(=O)c2ccc(Cl)cc2)n1 -0.89%
Cc1ccc(-c2nc(CSCC(=O)N3CCCC3)c(C)o2)cc1 20.2%
Cc1oc(-c2ccccc2Cl)nc1CSCC(=O)O 2.04%
Cc1ccc(Nc2nc(=O)c3cccnc3s2)cc1 4.1%
CC(=O)c1cccc(Nc2nc(=O)c3cccnc3s2)c1 -1.05%
O=c1nc(Nc2ccc(OCc3ccccc3)cc2)sc2ncccc12 43.1%
CC(=O)c1ccc(Nc2nc(=O)c3cccnc3s2)cc1 -0.53%
O=C(O)CSc1nnc(COc2ccc(Br)cc2)n1-c1ccccc1 1.47%
COC(=O)c1sccc1S(=O)(=O)N1CCCC(N(C)CCc2ccccn2)C1 (centres undefined) -0.75%
CCN(C(=O)c1cc2ccccc2oc1=O)c1ccccc1 0.2%
O=C1c2ccccc2C(=O)N1CCCCN(C(=O)c1cccc([N+](=O)[O-])c1)c1ccc(Cl)cc1 60.5%
O=C(c1cc2ccccc2oc1=O)N(c1ccc(Cl)cc1)C1C=CS(=O)(=O)C1 (centres undefined) 1.15%
O=C1c2ccccc2C(=O)N1CCCCN(C(=O)c1ccc(Cl)s1)c1ccc(Cl)cc1 42.2%
O=C1c2ccccc2C(=O)N1CCCCN(C(=O)c1cc([N+](=O)[O-])cc([N+](=O)[O-])c1)c1ccc(Cl)cc1 46.5%
Cc1ccc(N(CCCCN2C(=O)c3ccccc3C2=O)C(=O)c2ccc(Cl)s2)cc1 44.1%
CN(Cc1ccccc1)C(=O)N[C@@H](Cc1ccccc1)C(=O)O 0.64%
COc1cccc(CCc2nnc(CCC(=O)NC(C)c3c(C)nn(C)c3C)o2)c1 (centres undefined) 0.66%
COc1ccc(OC)c(CN2CCN(C(=O)c3ccc(F)cc3)CC2)c1 2.45%
CC(C)Cc1nnc(NC(=O)CCC(=O)Nc2ccccc2F)s1 1.44%
Nc1ccc(-c2nc3ccc(C(=O)O)cc3s2)cc1 -1.01%
Nc1ccc(-c2nc3ccc(N)cc3s2)cc1 -1.51%
CCc1n(CC(O)COCC2CC=CCC2)c2ccccc2[n+]1C (centres undefined) 0.73%
